Results on 18 compounds are retold here after PubChem BioAssay (Tox21).

Results filed as inconclusive are left out. Active and inactive are the calls of the source. Calls come from the whole dose curve; as a rule, active = well fitted inhibition curve with a large enough effect in the signal ratio in the repeat runs (not every such curve was filed as active); inconclusive = weak or mixed curves, or effect the other way; inactive = no such curve, though single readings can be large or run the other way; the % refers to the signal ratio.

Peroxisome proliferator-activated receptor delta (Homo sapiens), sequence (Q03181 whole entry, looked up): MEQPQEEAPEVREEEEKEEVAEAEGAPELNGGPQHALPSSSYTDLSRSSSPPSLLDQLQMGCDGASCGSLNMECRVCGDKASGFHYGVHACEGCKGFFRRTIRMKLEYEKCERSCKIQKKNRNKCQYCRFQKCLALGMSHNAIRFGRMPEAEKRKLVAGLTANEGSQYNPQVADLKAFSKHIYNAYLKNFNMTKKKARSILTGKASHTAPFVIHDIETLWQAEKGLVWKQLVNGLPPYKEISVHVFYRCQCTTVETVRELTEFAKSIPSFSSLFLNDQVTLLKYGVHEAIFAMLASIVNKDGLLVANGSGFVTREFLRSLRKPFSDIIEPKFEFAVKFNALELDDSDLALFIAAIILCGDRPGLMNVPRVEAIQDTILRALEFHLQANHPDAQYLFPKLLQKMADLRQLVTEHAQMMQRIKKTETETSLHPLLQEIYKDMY

One experiment concerns the target Peroxisome proliferator-activated receptor delta (Homo sapiens) (UniProt Q03181). The experiment in a line: qHTS assay to identify small molecule antagonists of the peroxisome proliferator-activated receptor delta (PPARd) signaling pathway (AID 743215).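 Note: cells stimulated with agonist L165041 at 300 nM final during compound exposure.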 The note with it: HEK293H PPARd-UAS-bla, beta-lactamase FRET ratio, antagonist, 17 h; series mostly up to 62 µM. In short, it runs like this:
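Read-out is beta-lactamase FRET fluorescence, measured 2 h after substrate addition at room temperature. Beforehand, UAS-bla HEK293H cells carrying the PPARd reporter were exposed to compounds with L165041 at 300 nM final for 17 h at 37 C.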
Turning to `CSc1ccc(C=O)cc1`, the outcome was inactive.

Regarding `CCC(C)(C)C1CCC(OC)CC1` (stereo not drawn), the result was inactive.

As to `C=CCSCC1Nc2cc(Cl)c(S(N)(=O)=O)cc2S(=O)(=O)N1` (stereo not drawn), the result was inactive.

As for `CC(C)N1C(=O)c2ccccc2C1=O`, the outcome was inactive.

With `O=S(=O)(O)c1ccccc1O`, the result was inactive.

Consider `NS(=O)(=O)c1cc2c(cc1Cl)NC(CSCc1ccccc1)=NS2(=O)=O`, for which the result was inactive.

With `CC(=O)c1ccc(C)cc1`, the result was inactive.

On to `CC1(C)OC(=O)Nc2ccc(Br)cc21`, for which the outcome was inactive.

As for `CCCCCCCCN(C)CCCCCCCC`, the result was inactive.

Consider `CC(C)COC(=O)c1ccccc1O`, for which the result was inactive.

For a further experiment, the target named is Bile acid receptor (Homo sapiens) (UniProt Q96RI1). The experiment in a line: qHTS assay to identify small molecule antagonists of the farnesoid-X-receptor (FXR) signaling pathway (AID 743217). To be noted: HEK293T FXR-UAS-bla, beta-lactamase ratio, CDCA-stimulated, 16 h; series mostly up to 62.6 µM. Summed up: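 HEK 293T FXR-UAS-bla, 5000 cells/well; compound + CDCA 50 uM final; 16 h, 37 °C; B/G FRET substrate 2 h RT; fluorescence.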
Bile acid receptor (Homo sapiens), sequence (Q96RI1 whole entry, looked up): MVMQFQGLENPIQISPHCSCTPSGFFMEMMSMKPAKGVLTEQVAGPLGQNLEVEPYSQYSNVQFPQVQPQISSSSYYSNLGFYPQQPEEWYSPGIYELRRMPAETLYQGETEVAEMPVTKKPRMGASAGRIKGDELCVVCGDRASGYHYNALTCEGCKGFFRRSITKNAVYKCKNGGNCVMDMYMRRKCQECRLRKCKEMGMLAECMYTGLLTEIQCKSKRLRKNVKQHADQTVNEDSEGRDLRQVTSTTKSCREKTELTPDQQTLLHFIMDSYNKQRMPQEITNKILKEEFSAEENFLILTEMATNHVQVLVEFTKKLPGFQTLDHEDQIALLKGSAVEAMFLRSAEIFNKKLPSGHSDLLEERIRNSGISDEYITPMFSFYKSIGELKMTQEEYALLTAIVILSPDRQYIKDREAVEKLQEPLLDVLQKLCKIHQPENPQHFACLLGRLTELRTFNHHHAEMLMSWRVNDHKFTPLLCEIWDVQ
A general note: qHTS replaces the single test concentration by a dilution series.
Consider `NC(=O)Nc1nc2ccccc2[nH]1`, for which the outcome was inactive.

With `CC(C)[C@H](N)C(=O)OCCOCn1cnc2c(=O)[nH]c(N)nc21`, the outcome was inactive.

For the compound `O=C(O)C(O)[C@H](O)[C@@H](O)[C@H](O)[C@H](O)CO` (stereo partly drawn), the result was inactive.

Turning to `N#CCc1ccccc1[N+](=O)[O-]`, the result was inactive.

`CCOC(=O)Cn1c(=O)sc2cccc(Cl)c21`: the result was inactive.

In the case of `O=C(O)c1cccc(C(=O)O)n1`, the result was inactive.

`O=C(O)/C=C/c1ccc(Cn2ccnc2)cc1`: the outcome was inactive.

In the case of `CCCOCC(C)OCC(C)O` (stereo not drawn), the outcome was inactive.
